“And” between values parts separate entries of the source, which are not always exact repeats. Equal values may be shown once. Records with an inconclusive call do not appear. Entries that show only a call come without a potency. Some structures have more than one record in an assay (separate samples or runs), and their calls can disagree. The source made the active and inactive calls. Unless noted, calls come from the whole dose curve.
What was measured:
[1] = Nuclear factor erythroid 2-related factor 2/antioxidant responsive element (Nrf2/ARE) small molecule agonists: qHTS cell viability counter screen in human keratinocytes (AID 1919968; active = well fitted cell-killing curve with a large enough effect in the repeat runs; note: nearly all actives have a fitted effect of over 55% in size)
In short: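 Fluorescence read-out from CellTiter-Fluor after 1 h at 37 C. Wells held HaCaT-derived ARE-luciferase reporter cells (1,500/well) treated 23 h with DMSO-dissolved compounds. Run in the same wells as the luciferase agonist read.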

[2] = Nuclear factor erythroid 2-related factor 2/antioxidant responsive element (Nrf2/ARE) small molecule agonists: luciferase reporter gene qHTS assay in human keratinocytes (AID 1919969); note: nearly all actives have a fitted effect of over 35% in size; note: potency is the fitted concentration of half-maximal effect
[3] = molecular target: Gonadotropin-releasing hormone receptor (Homo sapiens) (UniProt P30968); test: Human gonadotropin-releasing hormone receptor (GnRHR) small molecule agonists, calcium flux assay in GnRHR-HEK293 cells (AID 1920063); note: nearly all actives have a fitted effect of over 35% in size
Sequence of Gonadotropin-releasing hormone receptor (Homo sapiens) (P30968 whole entry, looked up): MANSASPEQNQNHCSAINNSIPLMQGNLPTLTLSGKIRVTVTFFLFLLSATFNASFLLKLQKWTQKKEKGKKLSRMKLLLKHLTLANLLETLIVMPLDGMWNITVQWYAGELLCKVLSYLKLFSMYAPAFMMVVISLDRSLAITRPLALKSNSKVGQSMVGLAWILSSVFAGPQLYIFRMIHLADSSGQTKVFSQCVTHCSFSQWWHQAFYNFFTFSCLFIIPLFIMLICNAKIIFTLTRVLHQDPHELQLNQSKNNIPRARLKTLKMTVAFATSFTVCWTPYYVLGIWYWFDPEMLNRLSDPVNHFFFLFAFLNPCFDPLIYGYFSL
In short: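 Calcium-dye fluorescence, Ex/Em=480/540, recorded every 1 sec over 3 min after compound addition to GnRHR-HEK293 cells. Cells had been seeded 18 hours earlier and dye-loaded for 1 hour at 37 C. Fifteen concentrations, triplicates.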

[4] = p53 small molecule agonists, cell-based qHTS assay with human liver microsomes (AID 1963577)
In short: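 Cells carrying a p53-responsive bla reporter were rested 5 h (37 C, 5% CO2) before compound transfer. Human liver microsomes plus NADPH, 0.5 mg/mL final apiece, supplied metabolism during the 16 h 37 C exposure.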

[5] = p53 small molecule agonists, cell-based qHTS assay with rat liver microsomes (AID 1963578)
In short: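 Fluorescence from a beta-lactamase reporter under a p53 response element was measured after cells had been incubated 16 h at 37 C with test compound and rat liver microsomes plus NADPH (0.5 mg/mL final each).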

[6] = p53 small molecule agonists, cell-based qHTS assay with human liver microsomes: qHTS cell viability counter screen (AID 1963579); note: nearly all actives have a fitted effect of over 45% in size
In short: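 Seed p53RE-bla cells at 4,000 per well; incubate 5 h at 37 C; add compound, human liver microsomes and NADPH; incubate 16 h at 37 C; add CellTiter-Glo; after 30 min at room temperature, read luminescence.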

[7] = p53 small molecule agonists, cell-based qHTS assay with rat liver microsomes: qHTS cell viability counter screen (AID 1963580); note: nearly all actives have a fitted effect of over 45% in size
In short: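 Rat liver microsome (0.5 mg/mL final) and NADPH (0.5 mg/mL final) co-incubation with compounds for 16 h at 37 C on HCT-116 p53RE-bla cells; cytotoxicity taken from intracellular ATP luminescence.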

[8] = p53 small molecule agonists, cell-based qHTS assay: qHTS cell viability counter screen (AID 1963581); note: nearly all actives have a fitted effect of over 45% in size
In short: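 Cytotoxicity read-out: ATP-based luminescence (CellTiter-Glo, 30 min RT) measured in the same wells as the p53 reporter assay, HCT-116 p53RE-bla cells, 16 h compound exposure at 37 C.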

[9] = p53 small molecule agonists, cell-based qHTS assay (AID 1963582; active = well fitted activation curve with a large enough effect in the signal ratio in the repeat runs, not every such curve was filed as active; the % refers to the signal ratio)
In short: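 Fluorescence intensity read-out of a beta-lactamase reporter under a p53 response element. Cells were exposed to DMSO-dissolved compounds for 16 h at 37 C, then developed with FRET substrate for 2 h at RT.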

[10] = molecular target: 5-hydroxytryptamine receptor 2A (Homo sapiens) (UniProt P28223); test: 5-hydroxytryptamine receptor 2A (HTR2A) small molecule antagonists, cell-based qHTS assay (AID 1963586); note: nearly all actives have a fitted effect of over 45% in size; note: potency is the fitted concentration of half-maximal effect
Sequence of 5-hydroxytryptamine receptor 2A (Homo sapiens) (P28223 whole entry, looked up): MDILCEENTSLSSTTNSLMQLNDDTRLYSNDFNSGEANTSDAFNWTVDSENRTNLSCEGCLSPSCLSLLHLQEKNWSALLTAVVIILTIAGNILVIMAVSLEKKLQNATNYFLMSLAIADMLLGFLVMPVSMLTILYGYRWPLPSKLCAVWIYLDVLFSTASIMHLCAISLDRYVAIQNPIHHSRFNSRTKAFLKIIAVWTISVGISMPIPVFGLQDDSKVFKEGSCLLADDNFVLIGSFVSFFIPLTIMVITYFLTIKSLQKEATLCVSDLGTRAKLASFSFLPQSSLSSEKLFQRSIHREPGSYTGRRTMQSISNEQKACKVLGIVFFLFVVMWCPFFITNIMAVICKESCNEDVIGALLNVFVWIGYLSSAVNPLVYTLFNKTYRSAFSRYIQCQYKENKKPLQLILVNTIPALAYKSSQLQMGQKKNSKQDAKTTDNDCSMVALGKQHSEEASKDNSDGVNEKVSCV
In short: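 CHO cells stably expressing human HTR2A were plated for 18 h at 37 C, then loaded with calcium dye for 1 h. Compounds were preincubated 5 min at room temperature before DOI (4 nM solution) was added. Kinetic fluorescence was read for 3 min.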

[11] = molecular target: 5-hydroxytryptamine receptor 2A (Homo sapiens) (UniProt P28223); test: 5-hydroxytryptamine receptor 2A (HTR2A) small molecule agonists, cell-based qHTS assay (AID 1963587); note: nearly all actives have a fitted effect of over 30% in size
In short: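 Kinetic calcium-flux fluorescence (2 min, 1 sec intervals) after compound addition in agonist mode. HTR2A-CHO cells were cultured 18 h, then dye-loaded 1 h at 37 C.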

[12] = molecular target: Muscarinic acetylcholine receptor M1 (Homo sapiens) (UniProt P11229); test: Cholinergic receptor muscarinic 1 (CHRM1) small molecule antagonists, cell-based qHTS assay (AID 1963588); note: nearly all actives have a fitted effect of over 40% in size
Sequence of Muscarinic acetylcholine receptor M1 (Homo sapiens) (P11229 whole entry, looked up): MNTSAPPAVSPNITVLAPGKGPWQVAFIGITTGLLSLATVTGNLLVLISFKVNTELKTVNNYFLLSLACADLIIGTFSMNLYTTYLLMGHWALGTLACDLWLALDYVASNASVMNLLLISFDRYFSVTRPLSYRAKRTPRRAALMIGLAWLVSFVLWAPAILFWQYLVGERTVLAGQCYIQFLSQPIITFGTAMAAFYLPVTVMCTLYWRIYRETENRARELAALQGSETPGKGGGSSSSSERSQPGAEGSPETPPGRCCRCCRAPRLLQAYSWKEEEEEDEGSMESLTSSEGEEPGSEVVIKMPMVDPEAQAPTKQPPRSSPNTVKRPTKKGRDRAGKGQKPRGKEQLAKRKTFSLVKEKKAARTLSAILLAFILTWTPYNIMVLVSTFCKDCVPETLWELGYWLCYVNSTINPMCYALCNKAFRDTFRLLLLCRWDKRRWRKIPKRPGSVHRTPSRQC
In short: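 Compounds were tested at 15 concentrations in three independent runs. Dye-loaded CHRM1-CHO cells were exposed 5 min at room temperature before stimulation by acetylcholine added at 50nM. Intracellular calcium was read kinetically on FDSS for 3 min.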

[13] = molecular target: Muscarinic acetylcholine receptor M1 (Homo sapiens) (UniProt P11229); test: Cholinergic receptor muscarinic 1 (CHRM1) small molecule agonists, cell-based qHTS assay (AID 1963589); note: nearly all actives have a fitted effect of over 35% in size
In short: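 Calcium flux read-out: kinetic fluorescence at 1 sec intervals after pin-tool compound addition to dye-loaded CHRM1-CHO cells (human M1). Agonist mode; 15 concentrations tested in triplicate independent runs.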

[14] = cAMP Responsive Elements (CRE) small molecule antagonists, cell-based qHTS assay (AID 1963591; active = well fitted inhibition curve with a large enough effect in the signal ratio in the repeat runs, not every such curve was filed as active; the % refers to the signal ratio)
In short: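 HEK293T CRE-bla; 18 h preincubation; compound pin-transfer; NKH477 0.25 uM final, 3 h, 37 C; LiveBLAzer FRET substrate 2 h RT.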

[15] = molecular target: Beta-2 adrenergic receptor (Homo sapiens) (UniProt P07550); test: Adrenergic beta2 receptor (ADRB2) small molecule antagonists, cell-based qHTS assay (AID 1963592); note: series mostly up to about 92 µM; nearly all actives have a fitted effect of over 50% in size
Sequence of Beta-2 adrenergic receptor (Homo sapiens) (P07550 whole entry, looked up): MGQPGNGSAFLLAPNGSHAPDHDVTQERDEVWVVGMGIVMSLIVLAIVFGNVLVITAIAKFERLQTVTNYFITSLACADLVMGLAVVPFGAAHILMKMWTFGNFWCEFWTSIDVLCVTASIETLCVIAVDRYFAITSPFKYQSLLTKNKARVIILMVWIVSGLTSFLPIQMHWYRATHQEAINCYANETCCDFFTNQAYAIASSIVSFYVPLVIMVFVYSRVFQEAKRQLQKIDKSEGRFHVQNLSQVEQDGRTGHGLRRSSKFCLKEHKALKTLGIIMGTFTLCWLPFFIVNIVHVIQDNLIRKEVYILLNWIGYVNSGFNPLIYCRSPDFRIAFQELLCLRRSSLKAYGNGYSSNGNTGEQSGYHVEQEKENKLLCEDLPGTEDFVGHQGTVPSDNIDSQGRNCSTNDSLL
In short: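 Assay format: CHO-ADRB2 cells, 18-20hr seeding at 37C/5% CO2, then compound plus 1nM isoproterenol agonist mix for 0.5hr RT. Homogeneous time-resolved fluorescence cAMP detection after 1hr, expressed as 665/615 nm ratio.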

[16] = molecular target: Beta-2 adrenergic receptor (Homo sapiens) (UniProt P07550); test: Adrenergic beta2 receptor (ADRB2) small molecule agonists, cell-based qHTS assay (AID 1963593);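 note: CHO cells stably overexpressing human ADRB2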
In short: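 CHO cells stably over-expressing ADRB2 were plated overnight at 37C, then dosed with compounds plus a stimulation mix containing 100uM IBMX and 25uM Ro-20-1724 for 0.5hr at room temperature. cAMP was measured by HTRF competition, 1hr.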

[17] = molecular target: D(2) dopamine receptor (Homo sapiens) (UniProt P14416); test: Dopamine D2 receptor (DRD2) small molecule agonists, cell-based qHTS assay (AID 1963594); note: nearly all actives have a fitted effect of over 35% in size
Sequence of D(2) dopamine receptor (Homo sapiens) (P14416 whole entry, looked up): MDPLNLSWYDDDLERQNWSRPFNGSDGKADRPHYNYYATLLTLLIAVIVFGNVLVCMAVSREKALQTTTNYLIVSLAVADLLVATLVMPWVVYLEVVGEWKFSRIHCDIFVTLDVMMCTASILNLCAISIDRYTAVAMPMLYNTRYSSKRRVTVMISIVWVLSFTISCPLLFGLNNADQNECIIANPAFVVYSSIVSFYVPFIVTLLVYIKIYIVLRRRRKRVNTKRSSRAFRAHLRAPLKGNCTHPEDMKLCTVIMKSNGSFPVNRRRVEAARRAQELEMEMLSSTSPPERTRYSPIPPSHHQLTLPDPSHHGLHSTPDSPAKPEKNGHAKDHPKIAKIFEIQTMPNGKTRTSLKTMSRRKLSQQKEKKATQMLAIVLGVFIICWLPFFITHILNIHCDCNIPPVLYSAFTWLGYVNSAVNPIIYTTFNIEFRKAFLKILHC
In short: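 cAMP accumulation in DRD2-HEK293 cells measured by HTRF after 1 h detection; compounds added 10 min before NKH477 (200nM […]) forskolin-analogue stimulation, 30 min at room temperature, with Ro20-1724 present at 0.1 mM final.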

[18] = molecular target: D(2) dopamine receptor (Homo sapiens) (UniProt P14416); test: Dopamine D2 receptor (DRD2) small molecule antagonists, cell-based qHTS assay (AID 1963595; active = well fitted inhibition curve with a large enough effect in the signal ratio in the repeat runs, with a control signal flat; the % refers to the signal ratio)
In short: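 Human DRD2 antagonist qHTS measuring cAMP by HTRF. The cells are exposed to compound for 10 min, then to NKH477 (200 nM) and quinpirole (12 nM) for 30 min at RT, with Ro20-1724 (0.1 mM) present throughout.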

[19] = cAMP Responsive Elements (CRE) small molecule agonists, cell-based qHTS assay (AID 1963590)
In short: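 Beta-lactamase reporter readout: LiveBLAzer B/G FRET substrate, 2 h at room temperature, added after 3 h compound treatment of CRE-bla HEK 293T cells at 37 C/5% CO2.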

[20] = G protein-coupled receptor (GPCR) small molecule agonists, calcium flux assay: HEK293 wild type cell line counter screen (AID 1920065)
In short: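 Agonist mode; 18 h seeding at 37 C, 1 h dye load at 37 C; compounds pinned from DMSO, ATP as positive control; kinetic fluorescence 480/540 nm, 3 min, 1 s reads; 15 concentrations, triplicate.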

| Structure (SMILES) | Potency [1] | Potency [2] | Potency [3] | Potency [4] | Potency [5] | Potency [6] | Potency [7] | Potency [8] | Potency [9] | Potency [10] | Potency [11] | Potency [12] | Potency [13] | Potency [14] | Potency [15] | Potency [16] | Potency [17] | Potency [18] | Potency [19] | Potency [20] |
| --- | --- | --- | --- | --- | --- | --- | --- | --- | --- | --- | --- | --- | --- | --- | --- | --- | --- | --- | --- | --- |
| Nc1ccc(S(=O)(=O)Nc2ccc(Cl)nn2)cc1 | inactive | inactive | inactive | inactive | inactive | inactive | inactive | inactive | inactive | inactive | inactive | inactive | inactive | inactive | inactive | inactive | inactive | inactive | – | – |
| CN(C)c1ccc(Cc2ccc(N(C)C)cc2)cc1 | inactive | inactive and 34.4 µM (active) | inactive | inactive | inactive | inactive | inactive | inactive | inactive | 4.23 µM (active) | inactive | inactive | inactive | inactive | inactive | inactive | inactive | inactive | inactive | – |
| CCCCC(CC)COCC1CO1 (stereo not drawn) | inactive | inactive | inactive | – | – | inactive | inactive | inactive | – | inactive | inactive | inactive | inactive | inactive | inactive | inactive | inactive | – | inactive | – |
| CO[C@@]1(NC(=O)C(C(=O)O)c2ccc(O)cc2)C(=O)N2C(C(=O)O)=C(CSc3nnnn3C)CO[C@@H]21 (stereo partly drawn) | inactive | inactive | inactive | inactive | inactive | inactive | inactive | inactive | inactive | inactive | inactive | inactive | inactive | inactive | inactive | inactive | inactive | inactive | inactive | inactive |
| O=C(O)CNC(=O)c1ccccc1I | inactive | inactive | inactive | inactive | inactive | inactive | inactive | inactive | inactive | inactive | inactive | inactive | inactive | inactive | inactive | inactive | inactive | inactive | inactive | inactive |
| C1=COCCC1 | inactive | inactive | inactive | inactive | inactive | inactive | inactive | inactive | inactive | inactive | inactive | inactive | inactive | inactive | inactive | inactive | inactive | inactive | inactive | inactive |
| CC(=O)/C=C/C1C(C)=CCCC1(C)C (stereo not drawn) | inactive | inactive | inactive | – | – | inactive | inactive | inactive | – | inactive | inactive | inactive | inactive | inactive | inactive | inactive | inactive | inactive | – | – |
| CC(O)C(C)O (stereo not drawn) | inactive | inactive | inactive | inactive | inactive | inactive | inactive | inactive | inactive | inactive | inactive | inactive | inactive | inactive | inactive | inactive | inactive | inactive | inactive | inactive |
| CCOC(=O)C(C)Oc1ccc(Oc2cnc3cc(Cl)ccc3n2)cc1 (stereo not drawn) | inactive | inactive | inactive | – | – | inactive | – | – | – | – | – | – | inactive | – | inactive | – | inactive | inactive | – | – |
| Cc1ccc(C(=O)C(=O)O)cc1C | inactive | inactive | inactive | inactive | inactive | inactive | inactive | inactive | inactive | inactive | inactive | inactive | inactive | inactive | inactive | inactive | inactive | inactive | inactive | inactive |
| CCCCCCCCC1CCC(=O)O1 (stereo not drawn) | inactive | inactive | inactive | inactive | inactive | inactive | inactive | inactive | inactive | inactive | inactive | inactive | inactive | inactive | inactive | inactive | inactive | inactive | inactive | inactive |
| O=C(O)c1ccccc1C(c1ccc(O)cc1)c1ccc(O)cc1 | inactive | inactive | inactive | – | – | inactive | inactive | inactive | – | inactive | inactive | inactive | inactive | inactive | inactive | – | inactive | inactive | inactive | – |
| CCCCCCCCCCCCCCCCCCOCC(O)CO (stereo not drawn) | inactive | inactive | inactive | inactive | inactive | inactive | inactive | inactive | inactive | inactive | inactive | inactive | inactive | inactive | inactive | – | inactive | – | inactive | inactive |
| CCCCN=C(N)N=C(N)N | inactive | inactive | inactive | inactive | inactive | – | inactive | inactive | inactive | inactive | inactive | inactive | inactive | inactive | inactive | – | inactive | inactive | – | – |
| OCc1ccccc1O | inactive | inactive | inactive | inactive | inactive | inactive | inactive | inactive | inactive | inactive | inactive | inactive | inactive | inactive | inactive | inactive | inactive | – | inactive | inactive |
| CCOc1ccccc1C(N)=O | inactive | inactive and 33.5 µM (active) | inactive | inactive | inactive | inactive | inactive | inactive | inactive | inactive | inactive | inactive | inactive | inactive | inactive | inactive | inactive | inactive | inactive | inactive |

Source: PubChem BioAssay (Tox21)
